Compound activity from PubChem BioAssay.
Rows were chosen to be rich in hits. Some 1.4% of all compounds tested hit in one or more screens of this group.
EBNA-1 inhibitor – blocks EBNA-1 binding to DNA. hit rate 0.34% among 300,000. AID 1950. inhibition, % at 14.8 µM. EBNA-1 DNA binding, fluorescence polarization; in the data active = inhibition above about 28%
LYPLA1 inh – counter-screen for PME1 inhibitors: inhibitors of human LYPLA1; O75608; inhibition, % at 5.9 µM; recombinant LYPLA1, FP-Rh probe fluorescence polarization; hit rate 0.16% among 320,000;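 active = inhibition above the mean of all tested compounds plus 3 SD, set per campaign, cut at about 14% in these data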;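 note: inhibitors block serine hydrolase probe labeling of LYPLA1 so polarization falls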
Target sequence (O75608 whole entry, looked up): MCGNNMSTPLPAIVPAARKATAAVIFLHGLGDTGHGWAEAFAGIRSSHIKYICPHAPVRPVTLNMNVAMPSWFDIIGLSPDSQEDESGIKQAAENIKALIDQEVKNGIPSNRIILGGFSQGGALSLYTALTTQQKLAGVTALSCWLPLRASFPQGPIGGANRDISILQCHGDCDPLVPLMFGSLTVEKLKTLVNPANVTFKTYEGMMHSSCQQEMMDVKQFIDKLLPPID
LYPLA2 inh – counter-screen for PME1 inhibitors: inhibitors of human LYPLA2. hit rate 0.38% among 320,000. AID 2177. inhibition, % at 5.9 µM. recombinant LYPLA2, FP-Rh probe fluorescence polarization. O95372;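 active = inhibition above the screen-wide mean plus 3 SD, limit set per campaign, cut at about 26% in these data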
Target sequence (O95372 whole entry, looked up): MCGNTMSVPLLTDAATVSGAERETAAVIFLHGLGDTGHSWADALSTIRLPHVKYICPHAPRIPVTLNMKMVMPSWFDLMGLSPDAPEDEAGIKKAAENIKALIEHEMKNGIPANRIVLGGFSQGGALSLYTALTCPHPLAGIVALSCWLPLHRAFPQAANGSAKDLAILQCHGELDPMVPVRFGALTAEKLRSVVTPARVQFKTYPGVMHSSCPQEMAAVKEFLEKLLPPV
ZTA counter – counter-screen for EBNA-1 inhibitors: inhibitors of Epstein-Barr virus ZTA | ZTA-DNA binding, fluorescence polarization | hit rate 0.15% among 320,000 | inhibition, % at 11 µM | P03206; in the data active = inhibition above about 33%
Target sequence (P03206 whole entry, looked up): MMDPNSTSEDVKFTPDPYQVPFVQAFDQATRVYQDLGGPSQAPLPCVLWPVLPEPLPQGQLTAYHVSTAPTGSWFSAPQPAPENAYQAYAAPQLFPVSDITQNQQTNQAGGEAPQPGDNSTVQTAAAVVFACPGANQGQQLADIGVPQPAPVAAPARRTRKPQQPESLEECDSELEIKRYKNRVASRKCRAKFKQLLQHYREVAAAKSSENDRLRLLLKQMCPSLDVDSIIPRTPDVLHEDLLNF
LANA-H2A inh – blocks KSHV LANA binding to histone H2A/H2B; Q9QR71; cell-free LANA-H2A/H2B peptide, fluorescence polarization; inhibition, % (test concentration not listed); hit rate 0.6% among 320,000; in the data active = inhibition mostly above about 10%, no sharp cut-off; inactive = mostly below about 6.7%
EBNA-1 confirm – EBNA-1 (EBV) inhibition, confirmation; Recombinant EBNA-1 DBD, Cy5-DNA fluorescence polarization; shares compounds with EBNA-1 inhibitor; hit rate 35% among 830; inhibition, % at 14.8 µM;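 active = mean inhibition across replicates above a set limit taken from the earlier primary screen, cut at about 28% in these data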
ZTA counter trip – blocks Epstein-Barr virus ZTA in triplicate, EBNA-1 counter-screen. 830 tested, under 10 active. inhibition, % at 11.1 µM. shares compounds with EBNA-1 inhibitor. Zta-ZRE DNA binding, Cy5 fluorescence polarization;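 active = mean inhibition over triplicates above a set limit taken from the primary EBNA-1 screen, cut at about 37% in these data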;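 note: purified full length Zta protein with Cy5 labeled ZRE DNA probe; inhibitors lower polarization by freeing the labeled DNA probe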
Each line names hits and unclear results; the compound was inactive in the other large screens (follow-up assays come after a bar, where shown); ! = not active in a repeat.

Cc1cc(NC(=O)CSc2nc(-c3ccc(F)cc3)cs2)no1	EBNA-1 inhibitor 43.7 | EBNA-1 confirm inactive | ZTA counter trip inactive
COc1ccc(N2CCN(C(=O)CSc3ccccc3)CC2)cc1	none
Oc1ccc(N=Nc2ccccc2C(F)(F)F)c2cccnc12	EBNA-1 inhibitor 95 | EBNA-1 confirm inactive | ZTA counter trip inactive
C/C(=N\NC(=O)c1cccc(S(=O)(=O)N2CCOCC2)c1)c1ccc(OCC(=O)N(C)C)cc1	none
O=[N+]([O-])c1ccc(-n2cnc3ccccc32)c([N+](=O)[O-])c1	none
O=C1S/C(=C\c2ccccc2)C(=O)N1CC(O)Cn1c2ccccc2c2ccccc21 (stereo unspecified)	EBNA-1 inhibitor 30 | EBNA-1 confirm inactive | ZTA counter trip inactive
CCOC(=O)C(C)On1c(-n2nc(C)cc2C)nc2ccccc2c1=O (stereo unspecified)	none
COc1ccc(CC(=O)Nc2ccc(C)cc2O)cc1S(=O)(=O)N1CCOCC1	none
O=C(Nc1ccc2c(c1)CCC2)c1cc(=O)[nH]c2ccccc12	EBNA-1 inhibitor 51 | EBNA-1 confirm 29 | ZTA counter trip inactive
COc1ccccc1Nc1nnc(SCC(=O)NC(=O)Nc2ccc3c(c2)OCCO3)s1	EBNA-1 inhibitor 36.3 | EBNA-1 confirm inactive | ZTA counter trip inactive
Cc1cc(C)c(NC(=O)COC(=O)c2cccc3c2C(=O)c2ccccc2C3=O)c(C)c1	none
O=C(NC1CC1)c1cc2cc3ccccc3nc2s1	none
CC(C)CCNC(=S)Nc1ccc([N+](=O)[O-])cc1	none
C=CCOC(=O)C1=C(C)NC(C)=C(C(=O)OCC=C)C1c1cn(-c2ccccc2)nc1-c1ccco1	EBNA-1 inhibitor 53 | EBNA-1 confirm inactive | ZTA counter trip inactive
CC1CCCC(C)N1S(=O)(=O)c1ccc(NC(=O)CCn2cnc3ccccc3c2=O)cc1 (stereo unspecified)	EBNA-1 inhibitor 47.9 | EBNA-1 confirm 52.5 | ZTA counter trip inactive
Cc1csc(=O)n1CC(=O)OCC(=O)c1ccc(Br)cc1	none
Cc1c(NC(=O)COC(=O)CSc2ccc([N+](=O)[O-])cc2)c(=O)n(-c2ccccc2)n1C	none (no result: EBNA-1 inhibitor)
COc1cc(C)ccc1OCc1cc(C(=O)N2CCC(c3ccc(F)cc3)C2)no1 (stereo unspecified)	EBNA-1 inhibitor 31 | EBNA-1 confirm inactive | ZTA counter trip inactive
CCC(=O)OCCn1c(Br)nc2c1c(=O)[nH]c(=O)n2C	none
Cc1ccc(NC(=O)c2ccc(=O)[nH]n2)cc1S(=O)(=O)Nc1ccccc1Cl	none (no result: EBNA-1 inhibitor)
COc1cc(/C=C/C(=O)OC(C)C(=O)NC2CCCCC2C)cc(Cl)c1OC (stereo unspecified)	none
COc1cccc(C(=O)OCC(=O)c2ccc(Br)s2)c1OC	none (no result: EBNA-1 inhibitor)
NS(=O)(=O)c1ccc(NC(=S)NC(=O)c2ccc3c(c2)OCO3)cc1	EBNA-1 inhibitor 61.1 | EBNA-1 confirm 72.3 | ZTA counter trip inactive
O=C(c1ccc(CN2CCc3ccccc3C2)cc1)N1CCc2ccccc2C1	EBNA-1 inhibitor 38.4 | EBNA-1 confirm inactive | ZTA counter trip inactive
COc1ccc(C(=O)NC(=S)N(C)Cc2ccccc2)cc1Br	EBNA-1 inhibitor 45.5 | EBNA-1 confirm inactive | ZTA counter trip inactive
COc1ccc(CNS(=O)(=O)NCc2ccc(C)cc2)cc1	EBNA-1 inhibitor 56 | EBNA-1 confirm inactive | ZTA counter trip inactive
Cc1[nH]c(=O)[nH]c(=O)c1S(=O)(=O)N(CC(C)C)CC(C)C	none
CCOc1ccc(CCNC(=O)c2ccc(S(=O)(=O)N3CCCC3)cc2)cc1OCC	none
O=C(N/N=C/c1cccc([N+](=O)[O-])c1)c1cc(-c2ccc3c(c2)OCO3)n[nH]1	EBNA-1 inhibitor 62 | EBNA-1 confirm inactive | ZTA counter trip inactive
O=C(CSC(=S)N1CCCCC1)Nc1nc(-c2ccccc2)c(-c2ccccc2)o1	EBNA-1 inhibitor 35.7 | EBNA-1 confirm inactive | ZTA counter trip inactive
O=C(c1ccc2c(=O)n(Cc3ccco3)c(=S)[nH]c2c1)N1CCN(c2ccccc2)CC1	EBNA-1 inhibitor 40 | EBNA-1 confirm inactive | ZTA counter trip inactive
Cc1nn(-c2ccccc2)c2sc(C(=O)OCn3nnc4ccccc4c3=O)cc12	EBNA-1 inhibitor 35.4 (no result: LANA-H2A inh) | EBNA-1 confirm inactive | ZTA counter trip inactive
Cc1cc(C(=O)CSc2nnnn2-c2ccccc2)c(C)n1CC1CCCO1 (stereo unspecified)	EBNA-1 inhibitor 151.3 | EBNA-1 confirm 92.8 | ZTA counter trip inactive
Cc1cc(C(=O)N2CCCC(N3CCN(c4cccc(C(F)(F)F)c4)CC3)C2)nn1C (stereo unspecified)	none
CCC(C(=O)OC)n1cnc2scc(-c3ccc(C)c(C)c3)c2c1=O (stereo unspecified)	none
O=C(c1ccc(S(=O)(=O)N2CCCCCC2)cc1)N1CCC(CN2C(=O)c3cccc4cccc(c34)C2=O)CC1	EBNA-1 inhibitor 30 | EBNA-1 confirm inactive | ZTA counter trip inactive
Cc1cc(C)n(-c2ccc(Cl)c(C(=O)OCC(=O)N3CCCCC3C)n2)n1 (stereo unspecified)	none
Cn1cccc1/C=C1\SC(=S)N(NC(=O)c2ccc(F)cc2)C1=O	none
Cc1cc(C)c2c(-n3cccc3)c(C(=O)NNS(=O)(=O)c3ccc(Cl)cc3)sc2n1	EBNA-1 inhibitor 29.5 | EBNA-1 confirm inactive | ZTA counter trip inactive
O=C(Nc1ccc(F)cc1)N(Cc1ccco1)Cc1cc2cc3c(cc2[nH]c1=O)OCO3	EBNA-1 inhibitor 28 | EBNA-1 confirm inactive | ZTA counter trip inactive
Cc1ccc(C)c(OCc2cc(C(=O)NC3CCOC(C)(C)C3)no2)c1 (stereo unspecified)	none
O=C(c1ccc(Cn2c(=O)[nH]c3ccccc3c2=O)cc1)N1CCN(c2ccccn2)CC1	none
Cc1cc(C)n(/N=C/c2ccccc2)c(=O)c1C#N	none
Cc1ccc(S(=O)(=O)/N=C(\N)Nc2nc(C)c3ccc(C)cc3n2)cc1	EBNA-1 inhibitor 36.9 | EBNA-1 confirm inactive | ZTA counter trip inactive
O=C(c1ccco1)N1N=C(c2cccs2)CC1c1ccco1 (stereo unspecified)	none
O=C(CN1C(=O)S/C(=C\c2ccccn2)C1=O)Nc1ccccc1	none (no result: EBNA-1 inhibitor, LYPLA1 inh, LYPLA2 inh, ZTA counter)
COc1cc(C(=O)NNC(=O)C2CCCC2)cc(OC)c1OC	none
Cc1ccc(NC(=S)NC(=O)c2ccc(F)cc2)cc1S(=O)(=O)Nc1ccccc1Cl	EBNA-1 inhibitor 27.8 | EBNA-1 confirm inactive | ZTA counter trip inactive
CC(=O)c1cccc(NC(=O)N2C3CCC2CC(O)(c2cccnc2)C3)c1 (stereo unspecified)	none
CC[C@@]1(C(=O)OC)N[C@H](CN(C)C(=O)Nc2ccc(F)cc2)[C@@H]2C(=O)N(C)C(=O)[C@@H]21	none (no result: EBNA-1 inhibitor, LYPLA1 inh, LYPLA2 inh, ZTA counter)
N#C/C(=N\Nc1cccc(C(F)(F)F)c1)C(=O)c1csc(-c2cccnc2)n1	EBNA-1 inhibitor 50 | EBNA-1 confirm inactive | ZTA counter trip inactive
NS(=O)(=O)c1ccc(NC(=S)Nc2ccn(Cc3cccc4ccccc34)n2)cc1	EBNA-1 inhibitor 29 | EBNA-1 confirm 34 | ZTA counter trip inactive
COC(=O)c1ccc(Cn2cnc3c(cnn3-c3ccc(Cl)cc3)c2=O)o1	EBNA-1 inhibitor 46 | EBNA-1 confirm inactive | ZTA counter trip inactive
